Assay in all cases: PBM binding z-score (relative to random genomic background probes); higher = stronger binding; sequences stand for … in GC…GCGATTGACAGCGTAGAATGAAGG
For assay [1], the system named is FXR:RXRa (NR concentration 270 nM, RXRa partner concentration 90 nM). In a few lines: (§1)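 Ligand-free nuclear receptor dimers were bound for 1 h to custom Agilent 4×180K protein-binding microarrays. Detection used antibodies against each partner (one per run). Binding z-scores rest on regression-normalized fluorescence, with random background probes as the reference.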

Assay [2] deals with LXRa:RXRa (NR concentration 270 nM, RXRa partner concentration 90 nM). In short, it runs like this: as §1
Assay [3] concerns LXRa homodimer (NR concentration 270 nM). In a few lines: as §1
The subject of assay [4] is LXRb:RXRa (NR concentration 270 nM, RXRa partner concentration 90 nM). In short, it runs like this:
as §1

Assay [5] deals with LXRb homodimer (NR concentration 270 nM). In short, it runs like this: as §1
For assay [6], the system named is PPARa:RXRa (NR concentration 270 nM, RXRa partner concentration 90 nM). In a few lines:
as §1

The subject of assay [7] is PPARg:RXRa (NR concentration 180 nM, RXRa partner concentration 90 nM). In a few lines: as §1
For assay [8], the system named is PPARg:RXRa 270nM:90nM, anti-RXR (NR concentration 270 nM, RXRa partner concentration 90 nM). In short, it runs like this: as §1
The test system of assay [9] is PPARg:RXRa 30nM:10nM, anti-RXR (NR concentration 30 nM, RXRa partner concentration 10 nM). In a few lines: as §1
Assay [10] relates to PPARg:RXRa 90nM:30nM, anti-RXR (NR concentration 90 nM, RXRa partner concentration 30 nM). In short, it runs like this: as §1
The subject of assay [11] is PPARg:RXRa DBDmut IVT, anti-RXR (DBD mutation: RXRa K156A/R161A, NR concentration 270 nM, RXRa partner concentration 90 nM). In a few lines: as §1
The subject of assay [12] is PPARg:RXRa IVT, anti-PPARg (NR concentration 270 nM, RXRa partner concentration 90 nM). In short, it runs like this: as §1
Assay [13] deals with PPARg DBDmut IVT, anti-PPARg (DBD mutation: PPARg1 K132A/R137A, NR concentration 270 nM). In a few lines:
as §1

The test system of assay [14] is PPARg homodimer (NR concentration 180 nM). In short, it runs like this: as §1
Assay [15] deals with PXR:RXRa (NR concentration 270 nM, RXRa partner concentration 90 nM). In a few lines: as §1
In assay [16] the test system is PXR homodimer (NR concentration 270 nM). In short, it runs like this:
as §1

Assay [17] concerns RARa:RXR (NR concentration 270 nM, RXRa partner concentration 90 nM). In a few lines:
as §1

The subject of assay [18] is RARa homodimer (NR concentration 270 nM). In a few lines: as §1
The test system of assay [19] is RARb:RXRa (NR concentration 270 nM, RXRa partner concentration 90 nM). In a few lines: as §1
Assay [20] deals with PPARg DBDmut:RXRa IVT, anti-PPARg (DBD mutation: PPARg1 K132A/R137A, NR concentration 270 nM, RXRa partner concentration 90 nM). In a few lines:
as §1

The source of these data is the supplement of paper PMC6555819.

With ATATGTAGATTAGGGTCATTCAGAAAGTAGGGAA, the PBM binding z-score in assay [1] stood at 4.07; in assay [2], 3.39; in assay [3] it was 0.828; in [4], 4.21; in [5] it was 1.27; in assay [6] it was 4.91. In addition, the PBM binding z-score in assay [7] turned out to be 3.51; in assay [8], 3.48; in assay [9], 1.4; in assay [10] it was 2.69; in assay [11], 1.94; in [12], 2.96. Also, the PBM binding z-score in [13] was found to be 1.38; in assay [14] it was 2.2; in assay [15], 3.84; in assay [16] it was 1.24; in [17], 4.48; in assay [18], 1.28. Also, in assay [19], the PBM binding z-score was 2.92.

Turning to ATACGTAGGTTACATCCGGGTCATTCAGGCTATG, the PBM binding z-score in [1] came to 2.32; in [2], 4.39; in assay [3], 1.12; in assay [4] it was 2.83; in assay [5], 0.366; in [6], 3.03. Besides, the PBM binding z-score in assay [7] stood at 1.57; in [8], 1.54; in assay [9], 0.526; in assay [10] it was 1.13; in assay [11], 1.15; in assay [12], 2.36. Further, the PBM binding z-score amounted to 1.24 in assay [20]; 0.742 in assay [13]; 1.87 in assay [14]; 2.6 in assay [16]; 3.48 in assay [17]; 0.687 in [18]. The PBM binding z-score in [19] was 2.27.

Turning to CTAACTAGGTCAAAGGACAGTGAAAGGCGACGTA, the PBM binding z-score in assay [1] is 3.68; in assay [2], 2.75; in [3], 0.132; in assay [4] it was 1.85; in assay [5] it was -0.0221; in assay [6], 5.86. The PBM binding z-score in [7] amounted to 10.8; in [8], 9.18; in [9] it was 9.63; in [10], 10.2; in assay [11], 8.56; in [12] it was 8.84. In addition, the PBM binding z-score is 1.86 in assay [13]; 1.28 in [14]; 1.19 in assay [15]; -0.0818 in assay [16]; 2.41 in assay [17]; 0.599 in assay [18]. For the same sequence, the PBM binding z-score in [19] was 4.07.

Consider ATACCAAGGTGATCGTGAGTTCGTTGATACTAAC, for which the PBM binding z-score was 0.706 in assay [1]; 0.653 in [2]; 0.426 in assay [3]; 0.294 in assay [4]; -0.366 in assay [5]; 0.602 in [6]. Moreover, the PBM binding z-score is 0.328 in assay [7]; -0.00894 in [8]; 0.101 in assay [9]; -0.0417 in [10]; 0.668 in [11]; 0.994 in [12]. Moreover, the PBM binding z-score is -0.0501 in assay [20]; 0.822 in [13]; 0.422 in assay [14]; 3.19 in [16]; 0.619 in [17]; 0.465 in [18]. The sequence further returned a PBM binding z-score in assay [19] of 0.462.

For the sequence ATATGTAGGTTACATCCGAGTCATTCAGGCTATG, the PBM binding z-score in assay [1] is 0.413; in assay [2] it was 1.95; in assay [3], 0.304; in assay [4] it was 0.957; in assay [5], 0.682; in [6] it was 3.1. For the same sequence, the PBM binding z-score in [7] was found to be 5.14; in [8] it was 4.01; in [9], 1.78; in assay [10], 3.1; in assay [11], 6.76; in assay [12] it was 7.07. Further, the PBM binding z-score was found to be 4.51 in assay [20]; 3.39 in assay [13]; 0.982 in assay [14]; 0.05 in assay [16]; 0.757 in assay [17]; 0.574 in assay [18]. The sequence also displayed a PBM binding z-score in [19] of 0.973.

As for CGAACTAGGTCAAATGACAGTGAAAGGCGACGTA, the PBM binding z-score in assay [1] was 4.96; in assay [2], 3.06; in [3], 0.264; in assay [4], 2.29; in assay [5], 0.271; in [6] it was 5.2. Further, the PBM binding z-score in assay [7] stood at 8.2; in [8], 6.78; in assay [9], 5.35; in [10], 7.38; in assay [11], 7.89; in [12], 8.48. Moreover, the PBM binding z-score in [13] was 2.82; in assay [14] it was 2.37; in [15] it was 1.34; in assay [16], 0.00572; in assay [17], 2.23; in assay [18] it was 0.892. This sequence returned a PBM binding z-score in [19] of 4.02.

For the sequence CGAACTAGGTCAAAGTACAGTGAAAGGCGACGTA, the PBM binding z-score in assay [1] was determined as 4.69; in assay [2], 3.09; in assay [3], 0.303; in assay [4], 2.45; in assay [5] it was 0.12; in [6], 5.46. Also, the PBM binding z-score was 9.58 in assay [7]; 7.61 in assay [8]; 7.01 in [9]; 8.33 in [10]; 7.91 in assay [11]; 8.47 in assay [12]. For the same sequence, the PBM binding z-score in assay [13] was 3.06; in assay [14], 1.65; in [15] it was 1.58; in assay [16], -0.31; in assay [17], 2.5; in assay [18] it was -0.202. Moreover, the PBM binding z-score in assay [19] worked out at 3.84.
